# Assay results: paper PMC7862700, “An all-to-all approach to the identification of sequence-specific readers for epigenetic DNA modifications on cytosine”
# Legend:
# Assay in all cases: DAPPL (digital affinity profiling via proximity ligation, sequencing); 10 mM Tris-HCl pH 7.5, 50 mM NaCl, 1 mM DTT, 4% glycerol, room temperature, 30 min; GST-TFs on glutathione beads, 16-mer random dsDNA library, 0.1% formaldehyde crosslink after washing; high values mean tight binding
# ELK1 = target: T1, ELK1 (Homo sapiens, UniProt P19419 1-428); conditions: protein: recombinant; tags: N-terminal GST; dsDNA, one strand shown
# T1 sequence: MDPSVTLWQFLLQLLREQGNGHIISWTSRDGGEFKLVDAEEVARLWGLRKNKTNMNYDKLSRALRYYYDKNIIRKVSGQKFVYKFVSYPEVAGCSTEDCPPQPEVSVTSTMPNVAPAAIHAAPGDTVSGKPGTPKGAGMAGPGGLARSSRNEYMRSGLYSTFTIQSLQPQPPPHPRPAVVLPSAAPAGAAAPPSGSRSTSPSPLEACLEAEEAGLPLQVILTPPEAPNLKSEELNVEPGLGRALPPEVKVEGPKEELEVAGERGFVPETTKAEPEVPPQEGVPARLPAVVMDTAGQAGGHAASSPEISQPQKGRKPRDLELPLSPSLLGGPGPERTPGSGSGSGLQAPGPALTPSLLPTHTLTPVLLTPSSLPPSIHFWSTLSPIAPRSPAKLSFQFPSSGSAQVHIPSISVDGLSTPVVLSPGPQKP
# Method in brief: (§1)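 GST fusions of human transcription factors were expressed in yeast and captured with glutathione beads. Once given DNA barcodes and pooled alongside a tag-only sample, they were incubated for 30 min at room temperature with 200 nmole of a random double-stranded 16-mer DNA library in Tris/NaCl/DTT/glycerol buffer, then washed, crosslinked (0.1% formaldehyde), proximity-ligated, PCR-amplified and sequenced on an Illumina NextSeq500. The binding signal of each hexamer is its read frequency for a factor divided by its frequency for the tag-only sample.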
# GABPA = target: T2, GABPA (Homo sapiens, UniProt Q06546 1-454); conditions: protein: recombinant; tags: N-terminal GST; dsDNA, one strand shown
# T2 sequence: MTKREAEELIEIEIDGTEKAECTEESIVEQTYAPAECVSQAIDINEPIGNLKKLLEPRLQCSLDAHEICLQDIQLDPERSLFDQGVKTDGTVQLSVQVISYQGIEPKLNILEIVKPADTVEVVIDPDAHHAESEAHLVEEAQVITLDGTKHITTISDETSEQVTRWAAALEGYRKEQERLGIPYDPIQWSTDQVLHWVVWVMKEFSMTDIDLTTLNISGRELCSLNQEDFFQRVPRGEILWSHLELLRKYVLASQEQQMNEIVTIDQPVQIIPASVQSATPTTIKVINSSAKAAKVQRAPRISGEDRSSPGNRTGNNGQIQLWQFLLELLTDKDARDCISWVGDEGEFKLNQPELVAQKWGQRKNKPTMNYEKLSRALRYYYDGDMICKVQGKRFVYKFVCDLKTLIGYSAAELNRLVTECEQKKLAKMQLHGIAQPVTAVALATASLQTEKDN
# Method in brief: as §1
# ELF1 = ELF1 (Homo sapiens, UniProt P32519 1-619); conditions: protein: recombinant; tags: N-terminal GST; dsDNA, one strand shown
# Method in brief: as §1
# SPI1 = SPI1 (Homo sapiens, UniProt P17947 1-270); conditions: protein: recombinant; tags: N-terminal GST; dsDNA, one strand shown
# Method in brief: as §1
# HSF1 = HSF1 (Homo sapiens, UniProt Q00613 1-529); conditions: protein: recombinant; tags: N-terminal GST; chain copies: 3; dsDNA, one strand shown
# Method in brief: as §1
# ELF4 = ELF4 (Homo sapiens, UniProt Q99607 1-663); conditions: protein: recombinant; tags: N-terminal GST; dsDNA, one strand shown
# Method in brief: as §1
# ELK4 = target: T3, ELK4 (Homo sapiens, UniProt P28324-2 1-405); conditions: protein: recombinant; tags: N-terminal GST; dsDNA, one strand shown
# T3 sequence: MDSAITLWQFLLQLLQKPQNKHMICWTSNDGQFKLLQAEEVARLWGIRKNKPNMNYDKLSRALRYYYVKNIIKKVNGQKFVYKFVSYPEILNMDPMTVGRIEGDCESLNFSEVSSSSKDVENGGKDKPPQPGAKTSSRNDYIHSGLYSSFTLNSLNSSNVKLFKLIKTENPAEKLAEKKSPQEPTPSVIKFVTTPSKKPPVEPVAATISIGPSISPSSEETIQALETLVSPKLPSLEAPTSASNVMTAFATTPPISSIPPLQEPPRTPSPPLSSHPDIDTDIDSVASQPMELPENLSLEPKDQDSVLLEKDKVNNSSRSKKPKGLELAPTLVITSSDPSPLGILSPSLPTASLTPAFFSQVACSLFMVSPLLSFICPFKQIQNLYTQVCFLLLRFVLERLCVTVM
# Method in brief: as §1
# ETV2 = target: T4, ETV2 (Homo sapiens, UniProt O00321 1-342); conditions: protein: recombinant; tags: N-terminal GST; dsDNA, one strand shown
# T4 sequence: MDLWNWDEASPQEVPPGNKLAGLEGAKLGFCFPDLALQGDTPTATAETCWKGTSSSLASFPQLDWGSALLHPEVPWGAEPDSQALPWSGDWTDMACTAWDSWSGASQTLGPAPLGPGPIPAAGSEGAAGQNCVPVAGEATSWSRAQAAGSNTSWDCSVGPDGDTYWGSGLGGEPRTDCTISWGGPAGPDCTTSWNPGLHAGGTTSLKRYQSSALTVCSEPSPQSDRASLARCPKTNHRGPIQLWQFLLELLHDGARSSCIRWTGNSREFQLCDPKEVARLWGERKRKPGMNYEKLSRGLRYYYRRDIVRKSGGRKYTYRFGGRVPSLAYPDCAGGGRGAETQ
# Method in brief: as §1
# ELF3 = target: T5, ELF3 (Homo sapiens, UniProt P78545 1-371); conditions: protein: recombinant; tags: N-terminal GST; dsDNA, one strand shown
# T5 sequence: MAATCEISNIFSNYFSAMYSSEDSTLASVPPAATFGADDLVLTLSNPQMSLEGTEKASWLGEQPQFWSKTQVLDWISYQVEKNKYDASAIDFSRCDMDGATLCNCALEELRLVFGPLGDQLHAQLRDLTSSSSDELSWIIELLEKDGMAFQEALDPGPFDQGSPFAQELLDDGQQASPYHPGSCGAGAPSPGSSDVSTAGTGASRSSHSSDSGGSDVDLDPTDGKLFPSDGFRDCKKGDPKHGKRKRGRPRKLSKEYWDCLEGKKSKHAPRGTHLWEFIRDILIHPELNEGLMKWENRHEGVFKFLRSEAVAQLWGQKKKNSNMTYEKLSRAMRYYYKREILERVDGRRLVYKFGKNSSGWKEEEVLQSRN
# Method in brief: as §1
# CRX = CRX (Homo sapiens, UniProt O43186 1-299); conditions: protein: recombinant; tags: N-terminal GST; dsDNA, one strand shown
# Method in brief: as §1
# ERF = target: T6, ERF (Homo sapiens, UniProt P50548 1-548); conditions: protein: recombinant; tags: N-terminal GST; dsDNA, one strand shown
# T6 sequence: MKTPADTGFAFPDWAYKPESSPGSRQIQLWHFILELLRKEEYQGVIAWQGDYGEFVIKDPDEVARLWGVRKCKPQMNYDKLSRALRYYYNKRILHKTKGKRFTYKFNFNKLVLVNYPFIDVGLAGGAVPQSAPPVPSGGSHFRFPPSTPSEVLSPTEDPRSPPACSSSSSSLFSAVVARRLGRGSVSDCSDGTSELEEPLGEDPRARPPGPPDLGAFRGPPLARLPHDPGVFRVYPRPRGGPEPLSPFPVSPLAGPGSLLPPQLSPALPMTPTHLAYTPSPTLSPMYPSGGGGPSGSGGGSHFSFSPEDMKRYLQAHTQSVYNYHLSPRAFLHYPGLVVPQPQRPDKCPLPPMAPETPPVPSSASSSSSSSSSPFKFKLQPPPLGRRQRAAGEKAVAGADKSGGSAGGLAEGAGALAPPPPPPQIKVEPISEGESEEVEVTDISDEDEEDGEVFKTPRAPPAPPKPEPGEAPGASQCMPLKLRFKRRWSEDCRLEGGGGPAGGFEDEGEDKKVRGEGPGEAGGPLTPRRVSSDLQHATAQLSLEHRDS
# Method in brief: as §1
# ETV3L = target: T7, ETV3L (Homo sapiens, UniProt Q6ZN32 1-361); conditions: protein: recombinant; tags: N-terminal GST; dsDNA, one strand shown
# T7 sequence: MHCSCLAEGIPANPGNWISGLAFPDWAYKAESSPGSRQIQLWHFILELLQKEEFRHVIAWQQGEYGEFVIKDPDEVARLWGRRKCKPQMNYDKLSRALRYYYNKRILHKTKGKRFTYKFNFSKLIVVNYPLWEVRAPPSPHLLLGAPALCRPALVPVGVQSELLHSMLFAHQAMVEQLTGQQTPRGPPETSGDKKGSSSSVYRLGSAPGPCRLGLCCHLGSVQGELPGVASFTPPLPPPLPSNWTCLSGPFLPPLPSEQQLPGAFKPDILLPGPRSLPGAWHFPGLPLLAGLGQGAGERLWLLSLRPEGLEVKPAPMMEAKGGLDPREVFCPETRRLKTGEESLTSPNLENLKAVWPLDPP
# Method in brief: as §1
# ETS2 = target: T8, ETS2 (Homo sapiens, UniProt P15036 1-469); conditions: protein: recombinant; tags: N-terminal GST; dsDNA, one strand shown
# T8 sequence: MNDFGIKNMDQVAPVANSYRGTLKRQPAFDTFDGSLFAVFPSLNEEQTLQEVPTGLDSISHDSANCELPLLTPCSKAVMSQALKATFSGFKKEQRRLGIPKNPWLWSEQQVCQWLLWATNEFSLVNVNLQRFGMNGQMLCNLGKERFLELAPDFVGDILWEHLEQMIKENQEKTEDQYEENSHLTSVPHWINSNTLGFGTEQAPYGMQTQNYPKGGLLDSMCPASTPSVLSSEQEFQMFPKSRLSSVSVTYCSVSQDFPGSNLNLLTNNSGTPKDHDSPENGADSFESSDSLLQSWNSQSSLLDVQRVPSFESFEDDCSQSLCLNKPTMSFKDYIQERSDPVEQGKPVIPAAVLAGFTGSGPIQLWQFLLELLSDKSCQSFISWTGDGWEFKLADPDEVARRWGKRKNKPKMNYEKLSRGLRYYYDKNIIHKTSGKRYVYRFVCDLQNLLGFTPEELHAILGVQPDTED
# Method in brief: as §1
# SPDEF = target: T9, SPDEF (Homo sapiens, UniProt O95238 1-335); conditions: protein: recombinant; tags: N-terminal GST; dsDNA, one strand shown
# T9 sequence: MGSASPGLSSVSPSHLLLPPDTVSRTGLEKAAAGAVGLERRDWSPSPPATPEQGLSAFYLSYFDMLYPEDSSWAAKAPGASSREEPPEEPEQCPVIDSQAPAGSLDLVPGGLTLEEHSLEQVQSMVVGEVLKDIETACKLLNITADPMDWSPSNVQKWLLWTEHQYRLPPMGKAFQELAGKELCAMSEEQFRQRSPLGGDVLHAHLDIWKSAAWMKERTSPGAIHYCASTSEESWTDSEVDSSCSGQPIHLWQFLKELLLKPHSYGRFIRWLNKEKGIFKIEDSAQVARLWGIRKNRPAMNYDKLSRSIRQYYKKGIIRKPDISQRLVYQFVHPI
# Method in brief: as §1
# ETV7 = target: T10, ETV7 (Homo sapiens, UniProt Q9Y603 1-341); conditions: protein: recombinant; tags: N-terminal GST; dsDNA, one strand shown
# T10 sequence: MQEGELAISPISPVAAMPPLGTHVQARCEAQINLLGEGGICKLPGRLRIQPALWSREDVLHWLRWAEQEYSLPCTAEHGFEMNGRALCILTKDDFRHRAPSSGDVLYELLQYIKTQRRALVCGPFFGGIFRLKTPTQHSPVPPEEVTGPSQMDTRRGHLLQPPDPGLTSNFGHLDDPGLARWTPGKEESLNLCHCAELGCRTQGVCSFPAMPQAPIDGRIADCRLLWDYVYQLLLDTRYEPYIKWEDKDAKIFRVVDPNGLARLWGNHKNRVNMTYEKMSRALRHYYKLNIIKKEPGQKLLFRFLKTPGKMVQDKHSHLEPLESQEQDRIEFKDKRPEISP
# Method in brief: as §1
# ELF5 = target: T11, ELF5 (Homo sapiens, UniProt Q9UKW6-2 1-255); conditions: protein: recombinant; tags: N-terminal GST; dsDNA, one strand shown
# T11 sequence: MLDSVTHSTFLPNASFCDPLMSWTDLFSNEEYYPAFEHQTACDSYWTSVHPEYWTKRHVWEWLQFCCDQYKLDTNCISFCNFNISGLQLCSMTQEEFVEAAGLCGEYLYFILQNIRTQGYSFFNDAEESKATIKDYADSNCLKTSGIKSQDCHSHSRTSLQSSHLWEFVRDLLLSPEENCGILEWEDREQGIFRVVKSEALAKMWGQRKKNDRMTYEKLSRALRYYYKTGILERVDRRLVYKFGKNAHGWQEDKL
# Method in brief: as §1
# ETV3 = target: T12, ETV3 (Homo sapiens, UniProt P41162-2 1-143); conditions: protein: recombinant; tags: N-terminal GST; dsDNA, one strand shown
# T12 sequence: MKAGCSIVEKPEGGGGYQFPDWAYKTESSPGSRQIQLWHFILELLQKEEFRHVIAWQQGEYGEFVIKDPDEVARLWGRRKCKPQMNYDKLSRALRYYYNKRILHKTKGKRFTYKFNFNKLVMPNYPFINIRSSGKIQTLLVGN
# Method in brief: as §1
# ETV6 = ETV6 (Homo sapiens, UniProt P41212 1-452); conditions: protein: recombinant; tags: N-terminal GST; dsDNA, one strand shown
# Method in brief: as §1
# Chain of ELF4 (Q99607 whole entry): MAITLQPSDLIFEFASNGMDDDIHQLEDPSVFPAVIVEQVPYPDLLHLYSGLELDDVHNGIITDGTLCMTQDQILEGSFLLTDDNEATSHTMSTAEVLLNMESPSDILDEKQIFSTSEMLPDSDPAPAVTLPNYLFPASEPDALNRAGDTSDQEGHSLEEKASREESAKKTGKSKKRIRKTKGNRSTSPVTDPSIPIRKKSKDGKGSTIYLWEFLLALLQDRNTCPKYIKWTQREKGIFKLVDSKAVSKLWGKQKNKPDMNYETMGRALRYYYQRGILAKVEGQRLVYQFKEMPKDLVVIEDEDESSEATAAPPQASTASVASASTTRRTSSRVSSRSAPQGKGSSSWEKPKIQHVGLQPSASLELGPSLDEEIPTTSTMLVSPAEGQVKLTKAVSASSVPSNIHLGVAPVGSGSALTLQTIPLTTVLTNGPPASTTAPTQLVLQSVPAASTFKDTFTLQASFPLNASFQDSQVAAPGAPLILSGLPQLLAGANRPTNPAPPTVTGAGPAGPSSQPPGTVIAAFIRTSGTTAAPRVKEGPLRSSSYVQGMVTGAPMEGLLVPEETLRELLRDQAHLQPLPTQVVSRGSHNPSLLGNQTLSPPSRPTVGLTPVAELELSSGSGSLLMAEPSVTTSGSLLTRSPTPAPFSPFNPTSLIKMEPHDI
# Chain of ETV6 (P41212 whole entry): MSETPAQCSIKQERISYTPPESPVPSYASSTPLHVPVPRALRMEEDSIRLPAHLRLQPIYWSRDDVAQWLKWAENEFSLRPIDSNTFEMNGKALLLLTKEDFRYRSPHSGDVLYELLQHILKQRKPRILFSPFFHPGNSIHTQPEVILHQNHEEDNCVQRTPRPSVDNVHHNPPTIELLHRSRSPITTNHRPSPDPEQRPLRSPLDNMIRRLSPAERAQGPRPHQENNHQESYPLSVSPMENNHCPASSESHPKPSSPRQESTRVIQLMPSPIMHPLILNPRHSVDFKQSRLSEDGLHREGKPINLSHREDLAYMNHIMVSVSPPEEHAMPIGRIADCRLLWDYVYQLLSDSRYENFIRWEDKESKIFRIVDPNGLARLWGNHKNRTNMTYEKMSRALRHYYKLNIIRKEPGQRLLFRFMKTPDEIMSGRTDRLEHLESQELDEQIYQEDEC
# Chain of HSF1 (Q00613 whole entry): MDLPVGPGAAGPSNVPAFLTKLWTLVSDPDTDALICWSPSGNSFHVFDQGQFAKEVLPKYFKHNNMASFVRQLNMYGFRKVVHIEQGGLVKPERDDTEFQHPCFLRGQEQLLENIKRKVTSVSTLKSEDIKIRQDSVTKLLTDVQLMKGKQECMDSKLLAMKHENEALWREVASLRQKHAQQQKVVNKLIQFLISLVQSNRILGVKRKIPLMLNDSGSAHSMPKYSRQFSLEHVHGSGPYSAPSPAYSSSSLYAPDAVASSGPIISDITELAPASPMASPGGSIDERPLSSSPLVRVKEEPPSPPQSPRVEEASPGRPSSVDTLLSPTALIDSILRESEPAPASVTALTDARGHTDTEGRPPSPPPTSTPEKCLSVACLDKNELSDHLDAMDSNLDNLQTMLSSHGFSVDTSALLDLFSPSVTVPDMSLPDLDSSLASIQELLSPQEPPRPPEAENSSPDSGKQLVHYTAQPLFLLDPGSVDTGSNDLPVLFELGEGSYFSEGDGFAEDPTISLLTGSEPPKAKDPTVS
# Chain of ELF1 (P32519 whole entry): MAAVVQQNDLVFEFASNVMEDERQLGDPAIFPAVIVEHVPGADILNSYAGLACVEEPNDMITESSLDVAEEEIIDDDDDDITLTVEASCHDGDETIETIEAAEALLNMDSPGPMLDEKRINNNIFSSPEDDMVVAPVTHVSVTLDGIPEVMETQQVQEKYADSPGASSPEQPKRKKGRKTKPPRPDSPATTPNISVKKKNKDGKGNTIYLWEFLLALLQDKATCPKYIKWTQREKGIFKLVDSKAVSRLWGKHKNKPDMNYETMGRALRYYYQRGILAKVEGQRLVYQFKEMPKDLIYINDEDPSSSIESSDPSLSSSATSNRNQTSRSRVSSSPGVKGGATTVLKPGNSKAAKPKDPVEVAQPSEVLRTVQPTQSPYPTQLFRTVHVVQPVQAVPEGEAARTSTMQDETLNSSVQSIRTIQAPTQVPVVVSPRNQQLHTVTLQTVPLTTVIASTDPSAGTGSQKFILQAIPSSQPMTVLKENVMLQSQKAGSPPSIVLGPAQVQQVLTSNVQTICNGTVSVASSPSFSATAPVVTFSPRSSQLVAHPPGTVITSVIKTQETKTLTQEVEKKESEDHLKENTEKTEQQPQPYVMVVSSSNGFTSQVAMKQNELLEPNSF
# Chain of CRX (O43186 whole entry): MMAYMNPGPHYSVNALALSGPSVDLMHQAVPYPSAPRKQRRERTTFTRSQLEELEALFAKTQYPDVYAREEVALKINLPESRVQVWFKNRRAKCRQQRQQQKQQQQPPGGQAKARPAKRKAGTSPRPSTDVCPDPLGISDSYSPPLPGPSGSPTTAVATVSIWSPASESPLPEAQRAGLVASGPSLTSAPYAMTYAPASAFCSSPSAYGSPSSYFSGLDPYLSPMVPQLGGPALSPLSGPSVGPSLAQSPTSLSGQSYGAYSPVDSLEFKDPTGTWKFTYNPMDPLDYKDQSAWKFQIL
sequence,measurement,setting,value
AGAATA,binding signal,ELK1,"1.04 fold enrichment (6-mer frequency, TF over GST control)"
same,binding signal,GABPA,"1 fold enrichment (6-mer frequency, TF over GST control)"
same,binding signal,ELF1,"1.01 fold enrichment (6-mer frequency, TF over GST control)"
same,binding signal,SPI1,"1 fold enrichment (6-mer frequency, TF over GST control)"
same,binding signal,HSF1,"2.32 fold enrichment (6-mer frequency, TF over GST control)"
same,binding signal,ELF4,"1.06 fold enrichment (6-mer frequency, TF over GST control)"
same,binding signal,ELK4,"1.02 fold enrichment (6-mer frequency, TF over GST control)"
same,binding signal,ETV2,"1.07 fold enrichment (6-mer frequency, TF over GST control)"
same,binding signal,ELF3,"1.04 fold enrichment (6-mer frequency, TF over GST control)"
same,binding signal,CRX,"1.42 fold enrichment (6-mer frequency, TF over GST control)"
same,binding signal,ERF,"1.03 fold enrichment (6-mer frequency, TF over GST control)"
same,binding signal,ETV3L,"1.04 fold enrichment (6-mer frequency, TF over GST control)"
same,binding signal,ETS2,"1 fold enrichment (6-mer frequency, TF over GST control)"
same,binding signal,SPDEF,"1.04 fold enrichment (6-mer frequency, TF over GST control)"
same,binding signal,ETV7,"1.08 fold enrichment (6-mer frequency, TF over GST control)"
same,binding signal,ELF5,"1.04 fold enrichment (6-mer frequency, TF over GST control)"
same,binding signal,ETV3,"1.04 fold enrichment (6-mer frequency, TF over GST control)"
same,binding signal,ETV6,"1.07 fold enrichment (6-mer frequency, TF over GST control)"
